Our source for the PBM binding z-score values is the supplement of paper PMC6555819.

In the first assay the test system is PPARg:RXRa 270nM:90nM, anti-RXR (NR concentration 270 nM, RXRa partner concentration 90 nM). As to the kind of experiment: PBM binding z-score (relative to random genomic background probes); higher = stronger binding; sequences stand for … in GC…GCGATTGACAGCGTAGAATGAAGG
Summed up:
(§1)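 Scanned fluorescence from custom Agilent 4×180K protein-binding microarrays was regression-normalized. Binding z-scores use random background probes as reference. Ligand-free nuclear receptor dimers were incubated on the arrays for 1 h and detected with antibodies against each partner (one per run).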
In turn, AATATTAGTTGAGACGAGGGCAACCGATAGGTTG showed a PBM binding z-score of 0.51.

The sequence GCATATAGGTAATACAAGGTGATAGTCCGATTGT came in with a PBM binding z-score of 0.737.

CCTACTGGTCCACGAAAGGTCATTGATTCAGTGA showed a PBM binding z-score of 3.07.

Regarding GCGAGTGGGGCATCAGCAGGTTACCATAACTTAA, the PBM binding z-score is 0.575.

In turn, AGAATGAGGTTGTTAAGATCAGGGAATTGCGGTC returned a PBM binding z-score of 0.206.

Consider TCCAGCAGGCCAGAGGGTCACTCAAGAGGTACGG, for which the PBM binding z-score turned out to be 1.87.

Turning to GCTTGTAGATAAAGGTTAAGAAAGACTAAGCTAA, the PBM binding z-score was 2.24.

For the sequence CAGCCTAGGTCTGGGCCAGTATAGGAGGAACGTT, the PBM binding z-score is -0.953.

CCTAGTTGGTCGAGGTCACACACGCTATAGGTAC yielded a PBM binding z-score of 3.39.

Turning to ACTCGGAGCACAAAGGTCAGAGCTACGCCAGTGA, the PBM binding z-score was determined as 6.38.

TCATATAGGTAAAAGGTGAAAGTCGGTGTGGTAA gave a PBM binding z-score of 8.85.

For the sequence CCTCGGAGGCCAGAAGGTCAGAGCTGTCCGCTTT, the PBM binding z-score was determined as 1.19.

On to TATACAGGGTCAAAGGCCCGAGTACGAATGTCGA, for which the PBM binding z-score stood at 6.28.

Sequence CGTCCAAGGTCAATGCTCGGTCAGTGAAAGCATT showed a PBM binding z-score of 3.99.

In the case of TCTATTACTTGAAGGGCAACCGACGAGTCCGTTT, the PBM binding z-score was found to be 2.11.

CCGAGTAGTTTATGGGGCATTCAGGCAACGGTGA had a PBM binding z-score of 0.448.

As for TCGAGTAGATTAGTCGGGGCATTCAGCCAACATA, the PBM binding z-score amounted to 0.0888.

In turn, CGTCCAAGATCAGCAGGTCAGTGAAAGCGACGTG gave a PBM binding z-score of 0.227.

The subject of another assay is PPARg:RXRa 30nM:10nM, anti-RXR (NR concentration 30 nM, RXRa partner concentration 10 nM). The description is as above. In a few lines: as §1
As to GCTAGCAGGCCATTTGAGTCACTCAATGACGGGC, the PBM binding z-score is -0.625.

In turn, TAGCCTAGGTCATTCAGGGGCCAGTATAGAAAGC showed a PBM binding z-score of 0.55.

The sequence ATCTCTAGTTAAAGTTCAGTGAAAGATCGATAGA yielded a PBM binding z-score of 1.74.

ATATGTAGGTTAGCTGGGTTCATTCAGACTAGGC yielded a PBM binding z-score of 1.75.

As for TCTATTAGTTCATTAGGGCAACCGAAACAGCGGA, the PBM binding z-score worked out at 3.81.

On to CCTGCTAGGTCATGGTCCGCTAATCTACAGTATG, for which the PBM binding z-score came to 0.499.

TGTAGCAGGCCAGAGGGTCACTCAAGAGGTACGG gave a PBM binding z-score of 0.493.

Sequence CGAACTAGGTCAGAACAAGACAGTGAAGGATGAT showed a PBM binding z-score of 2.01.

ATCTCTAGGTAACAAGTTGAGTGAAAGAGAGGAC had a PBM binding z-score of 0.856.

Consider AGTCAAAGCTCAGGACGAGGTAACGTAAAGCACG, for which the PBM binding z-score is -0.133.

Consider ACTAGTTGGTCAGCTGAGGTCAGACACAATTCGG, for which the PBM binding z-score was 0.223.

For the sequence CCTTACGGGTCACGCGGTTATAGCACGACGAGCG, the PBM binding z-score worked out at 2.58.

As for TCTTGTAGAGCAAGCAGGTTAAGAAAGCCTGAGT, the PBM binding z-score stood at 1.29.

On to ATACCAAGGGGATCGTGAGGTCGTTGATACTAAC, for which the PBM binding z-score was -0.375.

As to AGTCAAAGTTCAGGTCGAGGTAACGTAAAGCACG, the PBM binding z-score was 2.07.

As for CCAGACAGGTGAGAAGGTAACCCAGCCTCGATTA, the PBM binding z-score was -0.12.

Take CCTAGCAGGCCAATCTGGGTCACTCAAGGCTTGA: the PBM binding z-score was -0.232.

Sequence TCATATAGGTACAGGTGAAAGTCGAACGATATGA had a PBM binding z-score of 3.76.

The sequence CAAACTAGGTCAAGGACAAAGTCGGTTTGTGCCA showed a PBM binding z-score of 4.87.

On to TCAAATAGGTAATACAGGTGAAAGTCGGCATCTA, for which the PBM binding z-score turned out to be 4.16.

GCTTGTAGATCGAGGTTAAGAAAGACTAAGCTAA returned a PBM binding z-score of -0.204.

ACTATTAGTTCAGACGAGGGCAACCGATAGGTTG: the PBM binding z-score is -0.0108.

For the sequence AATATTAGTTGAGACGAGGGCAACCGATAGGTTG, the PBM binding z-score was 0.0399.

GCATATAGGTAATACAAGGTGATAGTCCGATTGT showed a PBM binding z-score of 0.438.

On to CCTACTGGTCCACGAAAGGTCATTGATTCAGTGA, for which the PBM binding z-score was found to be 0.699.

Sequence GCGAGTGGGGCATCAGCAGGTTACCATAACTTAA returned a PBM binding z-score of -0.218.

AGAATGAGGTTGTTAAGATCAGGGAATTGCGGTC gave a PBM binding z-score of -0.197.

Sequence TCCAGCAGGCCAGAGGGTCACTCAAGAGGTACGG came in with a PBM binding z-score of 1.59.

GCTTGTAGATAAAGGTTAAGAAAGACTAAGCTAA displayed a PBM binding z-score of 0.494.

Consider CAGCCTAGGTCTGGGCCAGTATAGGAGGAACGTT, for which the PBM binding z-score was -0.869.

CCTAGTTGGTCGAGGTCACACACGCTATAGGTAC yielded a PBM binding z-score of 0.788.

As to ACTCGGAGCACAAAGGTCAGAGCTACGCCAGTGA, the PBM binding z-score was determined as 4.55.

As for TCATATAGGTAAAAGGTGAAAGTCGGTGTGGTAA, the PBM binding z-score came out at 10.3.

In the case of CCTCGGAGGCCAGAAGGTCAGAGCTGTCCGCTTT, the PBM binding z-score is -0.826.

In turn, TATACAGGGTCAAAGGCCCGAGTACGAATGTCGA showed a PBM binding z-score of 2.84.

As to CGTCCAAGGTCAATGCTCGGTCAGTGAAAGCATT, the PBM binding z-score came to 1.61.

TCTATTACTTGAAGGGCAACCGACGAGTCCGTTT returned a PBM binding z-score of 3.96.

In turn, CCGAGTAGTTTATGGGGCATTCAGGCAACGGTGA showed a PBM binding z-score of -0.234.

In turn, TCGAGTAGATTAGTCGGGGCATTCAGCCAACATA displayed a PBM binding z-score of 0.947.

Take CGTCCAAGATCAGCAGGTCAGTGAAAGCGACGTG: the PBM binding z-score is -0.568.

A further assay concerns PPARg:RXRa 90nM:30nM, anti-RXR (NR concentration 90 nM, RXRa partner concentration 30 nM). Described as above. In a few lines: as §1
Take GCTAGCAGGCCATTTGAGTCACTCAATGACGGGC: the PBM binding z-score is -0.728.

In turn, TAGCCTAGGTCATTCAGGGGCCAGTATAGAAAGC displayed a PBM binding z-score of 1.45.

Take ATCTCTAGTTAAAGTTCAGTGAAAGATCGATAGA: the PBM binding z-score came out at 2.89.

In the case of ATATGTAGGTTAGCTGGGTTCATTCAGACTAGGC, the PBM binding z-score stood at 2.89.

TCTATTAGTTCATTAGGGCAACCGAAACAGCGGA: the PBM binding z-score amounted to 3.34.

The sequence CCTGCTAGGTCATGGTCCGCTAATCTACAGTATG gave a PBM binding z-score of 1.74.

As to TGTAGCAGGCCAGAGGGTCACTCAAGAGGTACGG, the PBM binding z-score stood at 1.83.

In turn, CGAACTAGGTCAGAACAAGACAGTGAAGGATGAT came in with a PBM binding z-score of 3.41.

ATCTCTAGGTAACAAGTTGAGTGAAAGAGAGGAC returned a PBM binding z-score of 1.6.

In turn, AGTCAAAGCTCAGGACGAGGTAACGTAAAGCACG displayed a PBM binding z-score of -0.117.

Consider ACTAGTTGGTCAGCTGAGGTCAGACACAATTCGG, for which the PBM binding z-score is 0.908.

Regarding CCTTACGGGTCACGCGGTTATAGCACGACGAGCG, the PBM binding z-score came out at 4.96.

The sequence TCTTGTAGAGCAAGCAGGTTAAGAAAGCCTGAGT registered a PBM binding z-score of 1.1.

In turn, ATACCAAGGGGATCGTGAGGTCGTTGATACTAAC came in with a PBM binding z-score of -0.365.

In turn, AGTCAAAGTTCAGGTCGAGGTAACGTAAAGCACG returned a PBM binding z-score of 3.97.

Turning to CCAGACAGGTGAGAAGGTAACCCAGCCTCGATTA, the PBM binding z-score turned out to be 0.118.

CCTAGCAGGCCAATCTGGGTCACTCAAGGCTTGA registered a PBM binding z-score of 1.52.

The sequence TCATATAGGTACAGGTGAAAGTCGAACGATATGA yielded a PBM binding z-score of 2.76.

On to CAAACTAGGTCAAGGACAAAGTCGGTTTGTGCCA, for which the PBM binding z-score was found to be 6.38.

For the sequence TCAAATAGGTAATACAGGTGAAAGTCGGCATCTA, the PBM binding z-score amounted to 3.5.

As to GCTTGTAGATCGAGGTTAAGAAAGACTAAGCTAA, the PBM binding z-score worked out at 0.479.

In turn, ACTATTAGTTCAGACGAGGGCAACCGATAGGTTG came in with a PBM binding z-score of 0.00845.

Regarding AATATTAGTTGAGACGAGGGCAACCGATAGGTTG, the PBM binding z-score worked out at 0.408.

Regarding GCATATAGGTAATACAAGGTGATAGTCCGATTGT, the PBM binding z-score turned out to be 0.536.

Take CCTACTGGTCCACGAAAGGTCATTGATTCAGTGA: the PBM binding z-score is 2.22.

GCGAGTGGGGCATCAGCAGGTTACCATAACTTAA returned a PBM binding z-score of 0.332.

The sequence AGAATGAGGTTGTTAAGATCAGGGAATTGCGGTC came in with a PBM binding z-score of -0.0831.

As to TCCAGCAGGCCAGAGGGTCACTCAAGAGGTACGG, the PBM binding z-score was 1.79.

For GCTTGTAGATAAAGGTTAAGAAAGACTAAGCTAA, the PBM binding z-score is 1.88.

Consider CAGCCTAGGTCTGGGCCAGTATAGGAGGAACGTT, for which the PBM binding z-score is -0.961.

As to CCTAGTTGGTCGAGGTCACACACGCTATAGGTAC, the PBM binding z-score was determined as 2.21.

For the sequence ACTCGGAGCACAAAGGTCAGAGCTACGCCAGTGA, the PBM binding z-score worked out at 6.24.

As for TCATATAGGTAAAAGGTGAAAGTCGGTGTGGTAA, the PBM binding z-score came out at 10.2.

Sequence CCTCGGAGGCCAGAAGGTCAGAGCTGTCCGCTTT registered a PBM binding z-score of 0.521.

TATACAGGGTCAAAGGCCCGAGTACGAATGTCGA registered a PBM binding z-score of 5.12.

In turn, CGTCCAAGGTCAATGCTCGGTCAGTGAAAGCATT displayed a PBM binding z-score of 2.79.

TCTATTACTTGAAGGGCAACCGACGAGTCCGTTT had a PBM binding z-score of 3.26.

On to CCGAGTAGTTTATGGGGCATTCAGGCAACGGTGA, for which the PBM binding z-score worked out at 0.108.

Turning to TCGAGTAGATTAGTCGGGGCATTCAGCCAACATA, the PBM binding z-score is 0.374.

CGTCCAAGATCAGCAGGTCAGTGAAAGCGACGTG: the PBM binding z-score is -0.405.
